From PubChem BioAssay
Most compounds without a hit are left out; they make up all but 12% or so of the library.
PLK1 PBD block: blocks phosphopeptide binding to human PLK1 polo-box domain | Potency, µM, inactives show max response, negative = inhibition, hits mostly inhibitors | P53350 | Plk1 PBD binding of FITC phosphopeptide, fluorescence polarization | 360,000 tested, 2.8% active; also: potency is read from the fitted curve at half-maximal effect; series mostly up to about 57 µM; % is scaled to controls: 0 for no effect and ±100 for the full control effect; nearly all actives have a fitted effect of over 65% in size
Target sequence (P53350 whole entry, looked up, the tested form may be a part): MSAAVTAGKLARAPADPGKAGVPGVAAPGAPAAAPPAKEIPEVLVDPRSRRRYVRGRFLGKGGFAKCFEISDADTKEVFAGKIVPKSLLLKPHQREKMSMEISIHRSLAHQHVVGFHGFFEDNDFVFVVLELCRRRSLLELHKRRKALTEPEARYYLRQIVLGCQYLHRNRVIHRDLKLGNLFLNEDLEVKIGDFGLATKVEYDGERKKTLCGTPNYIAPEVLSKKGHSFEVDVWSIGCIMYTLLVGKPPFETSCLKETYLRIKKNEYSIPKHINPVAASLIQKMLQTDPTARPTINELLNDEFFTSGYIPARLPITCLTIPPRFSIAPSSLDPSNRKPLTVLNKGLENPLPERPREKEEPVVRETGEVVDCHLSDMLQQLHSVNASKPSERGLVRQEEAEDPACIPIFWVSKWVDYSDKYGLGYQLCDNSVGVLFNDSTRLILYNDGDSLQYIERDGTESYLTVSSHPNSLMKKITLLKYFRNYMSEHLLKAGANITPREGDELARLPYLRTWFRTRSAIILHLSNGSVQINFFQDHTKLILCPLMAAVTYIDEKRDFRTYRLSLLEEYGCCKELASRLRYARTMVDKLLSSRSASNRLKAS
PI5P4K alpha inh: blocks human PI5P4K alpha kinase activity; P48426; PI5P4Kalpha enzyme, ADP-Glo luminescence, 60 min; hits give low values; max response, %; 330,000 tested, 1.2% active; active = max response of -50% or lower; inconclusive = between -30% and -50%; inactive = -30% or higher; also: value at the top dose of about 77 µM; % is scaled to controls: 0 for no effect and ±100 for the full control effect
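ADP-Glo luminescence end-point read after a 60 min room-temperature kinase reaction of PI5P4Kalpha plus substrate, initiated with ATP at 5 microM final. Buffer: 0.038 M HEPES pH 7.4, EGTA, 0.1% CHAPS, 5% DMSO.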
BAZ2B block: blocks human BAZ2B | Q9UIF8 | Potency, µM (highest dose often 114 µM), for inactives: at the top dose activity change, negative = inhibition, most hits filed as inhibitors | AlphaScreen BAZ2B-H3K14Ac peptide displacement | 360,000 tested, 4.4% active | AID 504333; also: potency is read from the fitted curve at half-maximal effect; % is scaled to controls: 0 for no effect and ±100 for the full control effect; nearly all actives have a fitted effect of over 60% in size
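Complex of BAZ2B and biotin-H3K14Ac (50 nM apiece) forms over 30 min at RT, then faces library compounds up to 110 uM for another 30 min; AlphaScreen beads added, 20 min dark incubation, luminescence read.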
HP1b chromo inh: HP1-beta chromodomain-methylated histone interaction inhibition. AlphaScreen HP1-beta / biotin-H3K9me3 peptide binding. Potency, µM (highest dose often 114 µM), without a hit: at the highest dose activity change, negative = inhibition, usual class: inhibitors. 390,000 tested, 0.56% active. AID 540317; also: potency is read from the fitted curve at half-maximal effect; nearly all actives have a fitted effect of over 70% in size
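AlphaScreen: HP1-beta (50 nM) preformed 30 min with biotin-H3(1-18)K9me3 peptide (50 nM) in PBS pH 7.4, 0.01% Tween-20. Compound added for 30 min at RT, then streptavidin donor/nickel chelate acceptor beads (10 ug/mL) for 30 min.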
G9a inh: inhibitors of human histone lysine methyltransferase G9a; AID 504332; 350,000 tested, 8.8% active; Q96KQ7; Potency, µM (highest dose often 102 µM), without a hit: top-dose activity, negative = inhibition, hits mostly inhibitors; G9a H3K9 monomethylation, AlphaScreen, 2 h; also: potency is read from the fitted curve at half-maximal effect; % is scaled to controls: 0 for no effect and ±100 for the full control effect; nearly all actives have a fitted effect of over 75% in size
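Step 1: enzyme (final 20 nM) with compound, 15 min RT. Step 2: substrate peptide 500 nM and SAM 20 uM, 2 h RT. Step 3: anti-H3K9me1 antibody and AlphaScreen beads, 10 min, then plate read.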
JMJD2A Tudor: blocks the human JMJD2A Tudor domain | O75164 | AlphaScreen JMJD2A-Tudor / H3K4me3 peptide binding | Potency, µM (doses to about 114 µM), for the others: top-dose activity change, negative = inhibition, actives largely listed as inhibitors | 390,000 tested, 4.4% active; also: potency is read from the fitted curve at half-maximal effect; % is scaled to controls: 0 for no effect and ±100 for the full control effect; nearly all actives have a fitted effect of over 50% in size
Starred values were filed as active, the others as inactive; [ ] = remark or other dose. Unless noted, calls follow the shape of the dose curve; as a rule, active = well fitted curve in the direction sought with a large enough effect; inconclusive = small, poorly fitted or top-dose-only effect, or another doubt; inactive = no such curve, though single readings can be large; an effect the other way counts as inactive or inconclusive.

Screening COc1cc(OC)cc(C(=O)NC(C(=O)Nc2ccc(N3CCOCC3)cc2)C(C)C)c1 (stereo not drawn) returned PLK1 PBD block -3%, PI5P4K alpha inh -3, BAZ2B block -3%, HP1b chromo inh 13%, G9a inh 50µM* and JMJD2A Tudor -14%.
CCN1CCN(c2c(C(=O)c3ccc(OC)cc3)cnc3ccccc23)CC1 was read as PLK1 PBD block 3%, PI5P4K alpha inh -6, BAZ2B block -10%, HP1b chromo inh 61%, G9a inh 50µM* and JMJD2A Tudor -11%.
O=[N+]([O-])c1ccc2c(c1)C(=NO)c1cc(Cl)c(Cl)cc1-2 was read as PLK1 PBD block -1%, PI5P4K alpha inh 2, HP1b chromo inh -19% and JMJD2A Tudor -34%.
For O=C(CC1SC(=O)N(c2ccccc2)C1=O)Nc1cccc2ccccc12 (stereo not drawn) the results were PLK1 PBD block 11µM*, PI5P4K alpha inh inconclusive, BAZ2B block -25%, HP1b chromo inh 3%, G9a inh inconclusive and JMJD2A Tudor -27%.
Nc1nonc1C(=O)N/N=C/c1cc(Br)ccc1O was read as PLK1 PBD block 2%, PI5P4K alpha inh -2, BAZ2B block 7.9µM*, HP1b chromo inh 37%, G9a inh inconclusive and JMJD2A Tudor 18µM*.
CCOC(=O)c1[nH]c(C)c(/C(O)=C2\C(=O)C(=O)N(CCN(C)C)C2c2ccc(C)o2)c1C (stereo not drawn) was read as PLK1 PBD block -2%, BAZ2B block -35%, HP1b chromo inh 6%, G9a inh 40µM* and JMJD2A Tudor inconclusive.
`CC1CN(C(=O)COC(=O)c2ccc(O)cc2)CC(C)O1` (stereo not drawn) gave PLK1 PBD block -13%, PI5P4K alpha inh -27, BAZ2B block 6%, HP1b chromo inh 3%, G9a inh 17% and JMJD2A Tudor -10%.
Screening COc1ccc(Cn2ccc3nc(C)c(C(=O)Nc4ccc(OC)cc4)cc3c2=O)cc1 returned BAZ2B block 4%, HP1b chromo inh 72%, G9a inh -4%[59 µM] and JMJD2A Tudor -5%.
`CCOc1ccc(C2C(=O)N(C3CCCCCC3)CC(=O)N2Cc2ccc(F)cc2)cc1OC` (stereo not drawn) gave BAZ2B block -10%, HP1b chromo inh 19%, G9a inh -17%[59 µM] and JMJD2A Tudor -20%.
`CSc1ccccc1NC(=O)CN1CCCCC1C` (stereo not drawn) gave PLK1 PBD block 21µM*, PI5P4K alpha inh 12, BAZ2B block -1%, HP1b chromo inh 18%, G9a inh 3% and JMJD2A Tudor -15%[11.4 µM].
O=C(Oc1ccc2ccc(=O)oc2c1)c1ccc([N+](=O)[O-])cc1 was read as PLK1 PBD block 2%, PI5P4K alpha inh 0, BAZ2B block -17%, HP1b chromo inh 40% and JMJD2A Tudor -14%.
COc1ccccc1NC(=O)c1ccc(-c2nc(COc3ccc(C)cc3)c(C)o2)cc1 was read as BAZ2B block -5%, HP1b chromo inh 46%, G9a inh inconclusive and JMJD2A Tudor 13%.
`Oc1c(Br)cc(Br)cc1/C=N/N1CCN(Cc2ccccc2)CC1` gave PLK1 PBD block -4%, PI5P4K alpha inh 5, BAZ2B block 0%, HP1b chromo inh 14%, G9a inh -10%[59 µM] and JMJD2A Tudor -27%.
Screening Cc1cccc(NC(=S)NCC(c2cccnc2)N2CCOCC2)c1C (stereo not drawn) returned PLK1 PBD block -19%, PI5P4K alpha inh -4, BAZ2B block -4%, HP1b chromo inh 14%, G9a inh 15% and JMJD2A Tudor -4%.
Screening CCOC(=O)CSc1nnc(CNc2ccc(Cl)cc2)n1-c1ccccc1 returned PLK1 PBD block -22%, BAZ2B block 3%, HP1b chromo inh 10%, G9a inh -44%[59 µM] and JMJD2A Tudor -17%.
C=CCNC(=O)CN1CCC(O)(c2ccccc2)CC1 was read as PLK1 PBD block -4%, BAZ2B block 13%, HP1b chromo inh 27%, G9a inh 1%[59 µM] and JMJD2A Tudor -10%.
For COCCNC(=O)CCn1c(=O)c2cc(OC)c(OC)cc2n(CC(=O)Nc2ccc(F)c(Cl)c2)c1=O the results were BAZ2B block -14%, HP1b chromo inh 32%, G9a inh -1%[59 µM] and JMJD2A Tudor -16%.
CC1(c2ccccc2)NC(=O)N(CC(=O)Nc2nc(-c3ccccn3)cs2)C1=O (stereo not drawn) was read as PLK1 PBD block inconclusive, PI5P4K alpha inh -23, BAZ2B block 50µM*, HP1b chromo inh -10%, G9a inh -43%[2.33 µM] and JMJD2A Tudor 45µM*.
`C=C1CCN(C(CC(C)C)C(=O)Nc2nc3ccc(Cl)cc3s2)S(=O)(=O)c2ccccc21` (stereo not drawn) gave HP1b chromo inh 21% and JMJD2A Tudor -27%.
Cc1ccc(CNC(=O)C2CCC(=O)N(CC3CCCCC3)C2)o1 (stereo not drawn) was read as PLK1 PBD block -14%, PI5P4K alpha inh 6, BAZ2B block -17%, HP1b chromo inh 4%, G9a inh 45µM* and JMJD2A Tudor -17%.
CCCCCOC(=O)c1[nH]c2c(c1C)C(=O)C(C(=O)OC)C(C)C2 (stereo not drawn) was read as PLK1 PBD block 3µM*, PI5P4K alpha inh inconclusive, BAZ2B block 1%, HP1b chromo inh -11%, G9a inh inconclusive and JMJD2A Tudor 14µM*.
O=[N+]([O-])c1ccc(-c2ccc(/C=N/O)o2)cc1 was read as PLK1 PBD block 0%, PI5P4K alpha inh -3, BAZ2B block -32%, HP1b chromo inh 5%, G9a inh inconclusive and JMJD2A Tudor -23%.
CC(C)(/C=N/O)/[N+]([O-])=C/c1ccccc1 was read as PLK1 PBD block -2%, PI5P4K alpha inh -5, BAZ2B block -7%, HP1b chromo inh 37%, G9a inh 50µM* and JMJD2A Tudor -7%.
`O=C(N/N=C/c1ccncc1)NC12CC3CC(CC(C3)C1)C2` gave PLK1 PBD block -2%, PI5P4K alpha inh -3, BAZ2B block -18%, HP1b chromo inh 12%, G9a inh inconclusive and JMJD2A Tudor -24%.
Nc1ccc2cc3ccc(N)cc3nc2c1 was read as G9a inh 28µM*.
`COc1ccc(-c2oc3cccnc3c2C#CC2(O)CCCCC2)cc1` gave PLK1 PBD block 2%, PI5P4K alpha inh 3, BAZ2B block -29%, HP1b chromo inh 64%, G9a inh 28µM* and JMJD2A Tudor -11%.
Screening COc1cc(O)c(/C=N/NC(=O)c2ccncc2)c(OC)c1[N+](=O)[O-] returned PLK1 PBD block -7%, PI5P4K alpha inh 0, BAZ2B block 7.9µM*, HP1b chromo inh 49%, G9a inh -28% and JMJD2A Tudor 50µM*.
`Cn1c2ccccc2c2nnc(SCC(=O)Nc3cccc(O)c3)nc21` gave PLK1 PBD block -28%, PI5P4K alpha inh 0, BAZ2B block -33%, HP1b chromo inh 16%, G9a inh 71µM* and JMJD2A Tudor -10%.
